# Measured values as given in ChEMBL document CHEMBL3988442, “University of Dundee, Small-Polar-MMV Screening Library” (2021).
# Out of some 85,000 compounds screened, about 440 (0.52%) showed an effect of 50% or more. The list comes from a sample in which strong results are over-represented; it also holds similar structures and randomly drawn compounds.
# Assay: In vitro enzyme assay to detect hydrolysis of chlorophenol red-beta-D-[…] directly proportional to the number of Toxoplasma stably expressing beta-galactosidase
# Type: functional, organism-based, Toxoplasma gondii
# Set-up: scale not given: in the data most compounds retested in dose-response had high values
Compound,Percent Effect (50 µM) [%],Percent Effect (10 µM) [%]
CCN1CCN(CC(=O)Nc2ccc(OC)cc2)CC1,6.454,
Cn1cc(CN(C(=O)c2ccc(N)nc2)C2CC2)cn1,96.08,
NCc1cccc(OCC(F)F)c1,-2.735,
CC(C)CC(=O)Nc1cc(C(C)C)n[nH]1,12,
NCc1cccc(CN2CCCC2)c1,60.68,
CC(C)(C)OC(=O)NC[C@@H]1CCC[C@H]1N,-4.138,
Cc1ccc(OCCN2CCOCC2)cc1,-4.655,
O=C(c1cccc(N2CCNC2=O)c1)N1CCOCC1,-16.74,
CN(C)C(=O)c1ccc2ncnc(N3CCCC3)c2c1,-3.186,
CCN(CC)C(=O)CN(C)C(=O)Cc1cccc(F)c1,1.744,
CSCC(CCO)NC(=O)c1cccc(F)c1Cl (centres undefined),,-17.37
CN(C)CCNC(=O)c1cc(-c2cnc(N3CCCC3)nc2)cn1C.O=C(O)C(F)(F)F,,16.58
COC(=O)Cc1cccc(NC(=O)CC2CC2)n1,2.915,
CN(C)C1CCN(C(=O)CN(C)S(C)(=O)=O)CC1,-9.436,
O=C(N[C@@H]1CNC[C@H]1CO)C1CCC1,-0.2309,
CCC(NC(=O)c1cc(N)[nH]n1)c1nc(C)c[nH]1 (centres undefined),4.795,
CC(=O)c1cccc(NS(=O)(=O)c2cc(C)c(C(=O)O)s2)c1,,-0.4058
CCN(CC)CC(N)=O,-6.066,
O=C(O)C(F)(F)F.O=C([C@@H]1CCO[C@@H]2CCN(Cc3cccs3)C[C@H]21)N1CCCCO1,,-10.74
NC(=O)C1CCN(CCOc2ccccc2F)CC1,-5.356,

Compound,Percent Effect (50 µM) [%],Percent Effect (10 µM) [%]
CC1CCN(CCNC(=O)Nc2ncnn2C)CC1,93.89,
CC(C)NC(=O)C(C)n1cncn1 (centres undefined),7.173,
CN(C)c1nc(CN)cs1,-3.708,
CCN1C(=O)C[C@H](CN)[C@H]1c1ccncc1,4.591,
CC(=O)c1ccc(OCC(O)CNC2CCCC2)cc1 (centres undefined),6.61,
CC(NC(=O)c1ccncc1F)C(C)(C)CN(C)C (centres undefined),-0.7264,
O=C1CCCCN1Cn1cnc2c(Br)cccc2c1=O,-5.958,
O=C(CN1CCOCC1)N1CCCC(c2nnc[nH]2)C1 (centres undefined),-8.944,
NC(=O)CN1CC(c2nc(C3CC3)no2)C1.O=C(O)C(=O)O,,-8.991
O=C(CN1CCCC1c1noc(C2CC2)n1)NCCc1ccsc1 (centres undefined),,19.94
O=C([C@@H]1CCO[C@@H]2CCN(CC3CC3)C[C@H]21)N1CCCCO1,,96.45
N#Cc1ccc(S(=O)(=O)N2CCCO2)c(Cl)c1,6.897,
CC(O)CN1CCN(Cc2cccc(C(=O)N3CCCCC3)c2)CC1 (centres undefined),,67.87
CC(=O)c1cccc(OCC(=O)NC2CCCC2)c1,-4.665,
NC(=O)N1CCCCCC1C1CCNCC1 (centres undefined),99.53,
Cc1noc(C)c1CCCNC(=O)Nc1ccc2c(c1)CC(=O)N2,,-25.73
CCOc1cccc(OCCNCCN)c1,3.655,
O=C(c1ccc(O)nc1)N1CCN(C(=O)c2ccc(F)c(F)c2)CC1,,5.066
CCn1cc(CN(C)S(=O)(=O)c2ccc(C)c(C)c2)cn1,,6.128
COC(=O)c1cnc(O)cn1,0.4239,

Compound,Percent Effect (50 µM) [%],Percent Effect (10 µM) [%]
NC(=O)NCC1CCCN1 (centres undefined),26.88,
O=C(NC(C1CCNCC1)[C@H]1C[C@H](O)C1)C1CC=CC1 (some centres undefined),-3.099,
COC(=O)c1snc(-c2ccccc2)c1N,3.849,
O=C(N1CCOCC1)[C@@]12CCO[C@@H]1CCN(C1CCC1)C2.O=C(O)C(F)(F)F,,41.32
Cc1cnc(NCC(O)CN2CCCCC2)nc1 (centres undefined),-5.965,
CCNc1ncc2c(n1)CN(c1ccc(OC(F)(F)F)cc1)C2=O,,64.71
Cc1ccc(C(=O)NCCCNCCCN(C)C)cn1,99.75,
O=C(NCCN1CCCC1)Nc1cccc2cn[nH]c12,-2.677,
Cc1nc2c(c(NCCc3nc4c(s3)CCCC4)n1)CCNCC2,,-0.699
Cn1cc(CN)c(C(F)(F)F)n1,98.21,
CN(Cc1cc(C#N)cs1)Cc1nccn1C,-7.444,
CCC(CC)NC(=O)CSc1nnc(N)n1C,-0.697,
NCC1(NS(=O)(=O)c2cccc3nonc23)CCCC1,-3.738,
CC(C)c1nnsc1CNC(=O)CCc1csc(N)n1,-4.031,
COc1cc(-c2cnnc(NCCCOC(C)C)n2)cc(OC)c1OC,,4.137
CCc1noc(CC)c1CNC(=O)Nc1cccc(C(=O)N(C)C)c1,,-1.441
Cc1nc(C2CCCN2CC(=O)NCCc2ccsc2)no1 (centres undefined),,7.324
O=C(N1CCOCC1)[C@@]12CCO[C@@H]1CCN(C1CCCCC1)C2.O=C(O)C(F)(F)F,,-8.917
c1ccc(-c2nn3c(CN4CCOCC4)nnc3s2)nc1,,71.31
